Test results: PubChem BioAssay (EPA / NIEHS)
Inconclusive results are not listed. The source made the active and inactive calls. Rule for the calls: active = hit-call score of the fitted dose curve at least 0.9, where 1 is the maximum; inconclusive = response in the unintended direction; inactive = score below 0.9.

read-out: Cytochrome P450 2C9 (Homo sapiens) (UniProt P11712); assay: CLD_CYP2C9_24hr: CellzDirect (CLD) Gene Expression Assay for xenobiotic metabolism (CYP2C9) at 24 hours (AID 2283688)
Experimental: CLD_24hr is a cell-based, multiplexed-readout assay that uses hepatocyte, a human liver primary cell, with measurements taken at 24 hours after chemical dosing in a 96-well plate.CLD_CYP2C9_24hr is one of 16 assay component(s) measured or calculated from the CLD_24hr assay. It is designed to make measurements of mRNA induction, a form of inducible reporter, as detected with chemiluminescence signals by Quantitative Nuclease Protection Assay (qNPA) technology.Data from the assay component CLD_CYP2C9_24hr was analyzed at the endpoint, CLD_CYP2C9_24hr, in the positive analysis fitting direction relative to DMSO as the negative control and baseline of activity. Using a type of inducible reporter, gain-of-signal activity can be used to understand changes in the reporter gene as they relate to the gene CYP2C9. Furthermore, this assay endpoint can be referred to as a primary readout. To generalize the intended target to other relatable targets, this assay endpoint is annotated to the cyp intended target family, where subfamily is xenobiotic metabolism.
Human hepatocyte cultures were treated daily for two consecutive days with fresh dosing solutions containing appropriate concentrations of the 320 ToxCast chemicals (chemical identities were blinded to CellzDirect and other ToxCast collaborators), vehicle control (0.2% DMSO), and positive control inducers as summarized in Table 1. Due to the large number of treatment groups and chemicals examined, the ToxCast chemicals were divided into two groups (spanning two independent cultures of hepatocytes from separate donor preparations (Hu778: ToxCast plates 1 and 2; Hu776: ToxCast plates 3 and 4). Each preparation of human hepatocyte cultures was treated with respective vehicle control, medium only control, set of six positive controls/reference chemicals for the five hepatic receptor pathways, and a subset of eight of the ToxCast chemicals (indoxacarb, pyrithiobac-sodium, norflurazon, cyhalofop-butyl, methomyl, thiram, acetochlor, and propiconazole). These replicate data, coupled with internal replicates designed within the blinded ToxCast chemical library, provided additional data to evaluate interindividual differences between hepatocyte preparations and their potential impact on chemical profiles.Cell morphology and integrity were evaluated using phase-contrast microscopy as an indicator of hepatocyte cell health (Tyson & Green, 1987). Cultures for each treatment group (i.e., media, vehicle [0.2% DMSO], positive control inducers [multiple concentrations], and the ToxCast chemicals [multiple concentrations]) were observed and cell morphology was assessed relative to vehicle control cultures at each harvest time point (0, 6, 24, or 48 h). […] Images were evaluated at the conclusion of the study to assess changes in cell integrity and account for the effects of chemical exposure on uncharacteristic changes in concentration-dependent gene expression profiles. The results from these determinations of apparent cytotoxicity were annotated (yes/no) alongside the corresponding qNPA data for reference.At the conclusion of each treatment period, hepatocyte cultures (96-well) were washed with 1 volume of HBSS, lysed by addition of 25 ul ArrayPlate lysis buffer (HTG, Tucson, AZ), and 70 ul/well of Denaturation Oil, denatured by incubation at 95C for 10 min, and frozen at approximately -70C until analysis by nuclease protection assay (qNPA) (Roberts et al., 2007). For qNPA analysis, cell lysates were thawed at 50C for approximately 30 min, qNPA probes were added, and samples were incubated at 95C for 10 min to begin the detection process by denaturing the target RNA, dissociating the duplexes and secondary structure hybridization. At the conclusion of the hybridization period, S1 nuclease reagent was added to each sample to digest all nonprotected nucleotides at 50C for 60-90 min. […]

Compound | outcome
CCc1cccc(C)c1N(C(=O)CCl)C(C)COC (configuration not stated) | inactive
CNC(=O)ON=C(SC)C(=O)N(C)C | inactive
CON=C(C(=O)OC)c1ccccc1CON=C(C)c1cccc(C(F)(F)F)c1 | inactive
CC[C@H](C)[C@H]1O[C@]2(C=C[C@@H]1C)C[C@@H]1C[C@@H](C/C=C(\C)[C@@H](O[C@H]3C[C@H](OC)[C@@H](O[C@H]4C[C@H](OC)[C@@H](NC)[C@H](C)O4)[C@H](C)O3)[C@@H](C)/C=C/C=C3\CO[C@@H]4[C@H](O)C(C)=C[C@@H](C(=O)O1)[C@]34O)O2 | inactive
Nc1c(Cl)cc([N+](=O)[O-])cc1Cl | inactive
C[N+]1(C)CCCCC1 | inactive
Cc1ccn2nc(S(=O)(=O)Nc3c(F)cccc3F)nc2n1 | inactive
CCCCN(CC)c1c([N+](=O)[O-])cc(C(F)(F)F)cc1[N+](=O)[O-] | inactive
CC(=NC#N)N(C)Cc1ccc(Cl)nc1 | inactive
C#CCC1=C(C)C(OC(=O)C2C(C=C(C)C)C2(C)C)CC1=O (configuration not stated) | inactive
CCc1cccc(CC)c1N(COC)C(=O)CCl | inactive
CNC(=O)Oc1cccc2c1OC(C)(C)O2 | inactive
COc1ccc(C(=CC(=O)N2CCOCC2)c2ccc(Cl)cc2)cc1OC | inactive
CSc1nc(NC(C)C)nc(NC(C)C)n1 | inactive
CCOP(=O)(NC(C)C)Oc1ccc(SC)c(C)c1 (configuration not stated) | inactive
CCOC(=O)COc1cc(-c2nn(C)c(OC(F)F)c2Cl)c(F)cc1Cl | inactive
CCCCSP(=O)(SCCCC)SCCCC | inactive
C=C(C)[C@H]1Cc2c(ccc3c2O[C@@H]2COc4cc(OC)c(OC)cc4[C@@H]2C3=O)O1 | inactive
CCOP(=S)(OCC)OC(Cl)C(Cl)(Cl)Cl (configuration not stated) | inactive

Compound | outcome
CC(C)=CC1C(C(=O)OCN2C(=O)C3=C(CCCC3)C2=O)C1(C)C (configuration not stated) | inactive
Nc1nc(N)nc(NC2CC2)n1 | inactive
CC(COc1ccc(Oc2ccccc2)cc1)Oc1ccccn1 (configuration not stated) | inactive
COc1cc(OC)nc(Sc2cccc(Cl)c2C(=O)O)n1 | inactive
CN(C)C(=O)Nc1cccc(C(F)(F)F)c1 | inactive
CCC(=NOC/C=C/Cl)C1=C(O)CC(C2CCOCC2)CC1=O (configuration not stated) | inactive
O=c1ccc(=O)[nH][nH]1 | inactive
CCOP(=S)(Oc1cnc(C(C)(C)C)nc1)OC(C)C (configuration not stated) | inactive
CCCSP(=O)(OCC)Oc1ccc(Br)cc1Cl (configuration not stated) | inactive
CCOP(=O)(SC(C)CC)N1CCSC1=O (configuration not stated) | inactive
CCOP(=S)(OCC)Oc1ccc2c(C)c(Cl)c(=O)oc2c1 | inactive
CN1COCN(Cc2cnc(Cl)s2)C1=N[N+](=O)[O-] | inactive
CCC(CC)Nc1c([N+](=O)[O-])cc(C)c(C)c1[N+](=O)[O-] | inactive
C#CC(C)(C)NC(=O)c1cc(Cl)cc(Cl)c1 | inactive
CSC1=N[C@@](C)(c2ccccc2)C(=O)N1Nc1ccccc1 | inactive
CCCOc1nn(C(=O)NS(=O)(=O)c2ccccc2C(=O)OC)c(=O)n1C | inactive
CCOP(=O)(OCC)Oc1cc(C)nc(C(C)C)n1 | inactive
CCOC(=O)CC(SP(=O)(OC)OC)C(=O)OCC (configuration not stated) | inactive
